# Experimental data taken from PubChem BioAssay AID504602 (National Center for Advancing Translational Sciences (NCATS), 2011).
# Inconclusive results are not listed. A number with no mark means an inactive call. Active and inactive are the calls of the source. The call rests on the fitted dose curve; in most records, active means well fitted curve in the direction sought with a large enough effect; inconclusive means small, poorly fitted or top-dose-only effect, or effect the other way, or another doubt; inactive means no such curve, though single readings can be large or run the other way.
# Assay: Quantitative high throughput screen to test cell viability of anti-malarial compounds targeting the delayed death phenotype
# Conditions: HepG2 viability, CellTiter-Glo luminescence, 48 h; series mostly up to 46.1 µM; activity change, negative = cytotoxicity: at the top concentration
# Description: The biochemical processes that make this organelle essential for erythrocytic stage parasites are not well understood. However, antibiotics, such as azithromycin and tetracycline, which target the apicoplast translational machinery, have a potent antimalarial effect. […] We have developed a cell-based assay that measures parasite growth based on the expression of an integrated copy of a firefly luciferase reporter. To detect small molecules that cause this 'delayed death' phenotype, erythrocytes infected with the luciferase-expressing parasites were incubated with compounds for either one or two generations, corresponding to 48 and 96 hours, respectively. Compounds that inhibit parasite growth in the second generation, but not the first, should be enriched in antimalarials that target the apicoplast. Growth inhibition is detected by a decrease in luciferase activity. The goal of this counterscreen is to measure the cytoxoxicity (against HepG2 cell line) of a set of anti-malarial compounds that target the delayed death pheonotype as identified by the qHTS assay that inhibit the development of the apicoplast in the malarial parasite Plasmodium falciparum. NIH Molecular Libraries Probe Production Network [MLPCN] NIH Chemical Genomics Center [NCGC] MLPCN Grant: R21 NS059500 Assay Provider: David Fidock and Eric Ekland, Columbia University
# Cells were plated at a density of 2000 cells/well/5uL in 1536 well white tissue culture plate with culture medium. Triplicate plates were prepared. Plates were incubated at 37C, 5% CO2 for 5 hours and then 23nL of compounds and positive control were transferred to the assay plates. Tetraoctylammonium bromide was added as a positive control. Plates were then incubated at 37C, 5% CO2 for 48 hours. 5 uL of CellTitler-Glo buffer was added to each well and then incubated for 30 min at room temperature. Luminescence was measured using ViewLux (1 second, slow, 2X).
Compound,"activity change, negative = cytotoxicity [%]",Potency
C[C@@H]1CN(C)C(=O)c2cc(NC(=O)Nc3ccccc3)ccc2O[C@@H](C)CCCCO[C@@H]1CN(C)S(=O)(=O)c1ccc(F)cc1,16.5,
C[C@@H]1CN([C@@H](C)CO)C(=O)c2cc(Nc3nc4ccccc4o3)ccc2O[C@@H](C)CCCCO[C@H]1CN(C)S(=O)(=O)c1ccc(F)cc1,11.4,
C[C@@H]1CN([C@@H](C)CO)C(=O)c2cc(NC(=O)Nc3ccccc3)ccc2O[C@@H](C)CCCCO[C@H]1CN(C)Cc1ccc(C(F)(F)F)cc1,16.6,
C[C@@H]1CN([C@@H](C)CO)C(=O)c2cc(N)ccc2O[C@@H](C)CCCCO[C@H]1CN(C)S(=O)(=O)c1ccc(F)cc1,8.01,
C[C@@H]1CN([C@@H](C)CO)C(=O)c2cc(NC(=O)Nc3ccccc3)ccc2O[C@@H](C)C/C=C/CO[C@H]1CN(C)S(=O)(=O)c1ccc(F)cc1,4.49,
C[C@@H]1CN([C@@H](C)CO)C(=O)c2cc(NC(=O)Nc3ccccc3)ccc2O[C@@H](C)CCCCO[C@H]1CN(C)S(=O)(=O)c1ccc(C(F)(F)F)cc1,-7.97,
C[C@@H]1CN([C@@H](C)CO)C(=O)c2cc(NC(=O)Nc3ccccc3)ccc2O[C@@H](C)CCCCO[C@H]1CN(C)C(=O)OC(C)(C)C,-7.33,
COc1ccc(COC[C@H](C)N2C[C@@H](C)[C@H](CN(C)S(=O)(=O)c3ccc(F)cc3)OCCCC[C@H](C)Oc3ccc(NC(=O)Nc4ccccc4)cc3C2=O)cc1,-15,
C[C@@H]1CN([C@@H](C)CO[Si](C)(C)C(C)(C)C)C(=O)c2cc(NC(=O)Nc3ccccc3)ccc2O[C@@H](C)CCCCO[C@H]1CN(C)S(=O)(=O)c1ccc(F)cc1,-14.3,
COc1ccc(COCCN2C[C@@H](C)[C@H](CN(C)S(=O)(=O)c3ccc(F)cc3)OCCCC[C@H](C)Oc3ccc(NC(=O)Nc4ccccc4)cc3C2=O)cc1,-2.11,
C[C@@H]1CN([C@@H](C)COC(=O)c2ccccc2)C(=O)c2cc(NC(=O)Nc3ccccc3)ccc2O[C@@H](C)CCCCO[C@H]1CN(C)S(=O)(=O)c1ccc(F)cc1,3.02,
C[C@@H]1CN([C@@H](C)CO)C(=O)c2cc(NC(=O)Nc3ccccc3)ccc2O[C@@H](C)C/C=C\CO[C@H]1CN(C)S(=O)(=O)c1ccc(F)cc1,25.5,
C[C@@H]1CN(CCO[Si](C)(C)C(C)(C)C)C(=O)c2cc(NC(=O)Nc3ccccc3)ccc2O[C@@H](C)CCCCO[C@H]1CN(C)S(=O)(=O)c1ccc(F)cc1,-5.91,
C=CCOC(=O)N(C)C[C@@H]1OCCCC[C@H](C)Oc2ccc(NC(=O)Nc3ccccc3)cc2C(=O)N([C@@H](C)CO)C[C@H]1C,-17.9,
C[C@@H]1CN([C@H](C)CO[Si](C)(C)C(C)(C)C)C(=O)c2cc(NC(=O)Nc3ccccc3)ccc2O[C@@H](C)CCCCO[C@H]1CN(C)S(=O)(=O)c1ccc(F)cc1,-18,
C[C@@H]1CN([C@@H](C)COC(=O)c2ccccc2)C(=O)c2cc(NC(=O)Nc3ccccc3)ccc2O[C@@H](C)CCCCO[C@H]1CN(C)C(=O)OC(C)(C)C,-7.44,
C[C@@H]1CN([C@@H](C)CO)C(=O)c2cc(NC(=O)Nc3ccccc3)ccc2O[C@@H](C)CCCCO[C@H]1CN(C)S(=O)(=O)c1ccccc1F,7.68,
C=CCOC(=O)N(C)C[C@@H]1OCCCC[C@H](C)Oc2ccc(NC(=O)Nc3ccccc3)cc2C(=O)N([C@H](C)COC(=O)c2ccccc2)C[C@H]1C,19.1,
Cc1noc(C)c1NC(=O)Nc1ccc2c(c1)C(=O)N([C@@H](C)CO)C[C@@H](C)[C@H](CN(C)S(=O)(=O)c1ccc(F)cc1)OCCCC[C@H](C)O2,12.1,
COCOC[C@H](C)N1C[C@@H](C)[C@H](CN(C)S(=O)(=O)c2ccc(F)cc2)OCCCC[C@H](C)Oc2ccc(NC(=O)Nc3ccccc3)cc2C1=O,,7.91 µM (active)
CC(C)NC(=O)Nc1ccc2c(c1)C(=O)N([C@@H](C)CO)C[C@@H](C)[C@H](CN(C)S(=O)(=O)c1ccc(F)cc1)OCCCC[C@H](C)O2,16.9,
C[C@@H]1CN([C@@H](C)COC(C)(C)C)C(=O)c2cc(NC(=O)Nc3ccccc3)ccc2O[C@@H](C)CCCCO[C@H]1CN(C)S(=O)(=O)c1ccc(F)cc1,4.18,
COCCOC(=O)N(C)C[C@@H]1OCCCC[C@H](C)Oc2ccc(NC(=O)Nc3ccccc3)cc2C(=O)N([C@@H](C)CO)C[C@H]1C,6.18,
C[C@@H]1CN([C@@H](C)COC(=O)C(C)(C)C)C(=O)c2cc(NC(=O)Nc3ccccc3)ccc2O[C@@H](C)CCCCO[C@H]1CN(C)S(=O)(=O)c1ccc(F)cc1,19.5,
C[C@@H]1CN(CCO)C(=O)c2cc(NC(=O)Nc3ccccc3)ccc2O[C@@H](C)CCCCO[C@H]1CN(C)S(=O)(=O)c1ccc(F)cc1,-1.25,
C[C@@H]1CN([C@@H](C)CO)C(=O)c2cc(NC(=O)Nc3ccccc3)ccc2O[C@@H](C)CCCCO[C@H]1CN(C)S(=O)(=O)c1cccc(F)c1,4.87,
C[C@@H]1CN([C@@H](C)CO)C(=O)c2cc(NC(=O)Nc3ccccc3)ccc2O[C@@H](C)CCCCO[C@H]1CN(C)S(=O)(=O)c1cccnc1,4.77,
C=CCOC(=O)N(C)C[C@H]1OCCCC[C@H](C)Oc2ccc(NC(=O)Nc3ccccc3)cc2C(=O)N([C@@H](C)CO[Si](C)(C)C(C)(C)C)C[C@H]1C,-5.42,
Cc1noc(C)c1NC(=O)Nc1ccc2c(c1)C(=O)N(C(C)C)C[C@@H](C)[C@H](CN(C)S(=O)(=O)c1ccc(F)cc1)OCCCC[C@H](C)O2,9.18,
C[C@@H]1CN([C@@H](C)CN=[N+]=[N-])C(=O)c2cc(NC(=O)Nc3ccccc3)ccc2O[C@@H](C)CCCCO[C@H]1CN(C)S(=O)(=O)c1ccc(F)cc1,-2.67,
